In the library only some 12% were active in any assay of this set; here they are far more common.
CHX counter: counter-screen hit for Shiga toxin inhibitors, cycloheximide | max response, % | AID 2314 | cell reporter, cycloheximide protein synthesis inhibition counterscreen | 12% of 300,000 active; in the data active means max response mostly above about 13%, no sharp cut-off; inactive means mostly below about 14%; further: read at 38.3 µM for the half of the compounds with a filed dose; 0% is about no effect
Shiga toxin inh: inhibitors of Shiga toxin in Vero cells | inhibition, % at 38.7 µM | Vero cells, Shiga toxin protein synthesis inhibition reporter | 9.2% of 290,000 active | AID 2315; in the data active means inhibition mostly above about 28%, no sharp cut-off; inactive means mostly below about 43%; further: 0% is about no effect
Sm TGR inh: blocks Schistosoma mansoni thioredoxin glutathione reductase; Q962Y6; purified TGR, DTNB reduction, TNB absorbance 405 nm; Potency, µM (doses to about 114 µM), for inactives: at the highest dose activity change, negative = inhibition, usual class: inhibitors; 3% of 360,000 active; AID 485364; active means well fitted inhibition curve with a large enough effect; inconclusive means small, poorly fitted or top-dose-only effect; inactive means no such curve, though single readings can be large or run the other way; further: potency means the concentration at half of the fitted maximal effect; on the % scale 0 is the no-effect control and ±100 the full control effect; nearly all actives have a fitted effect of over 60% in size
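First, TGR (20 nM dispensed) and NADPH were mixed with compound. Second, a 15 min room-temperature incubation followed. Third, further NADPH and then DTNB were added to start the reaction. Finally, TNB absorbance was monitored kinetically.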
FMDV inh: foot and mouth disease virus antiviral activity; FMDV antiviral cell-based qHTS; 1.2% of 410,000 active; Potency, µM (titrated, usually from 57.9 µM), without a hit: top-dose activity change, negative = inhibition, hits mostly inhibitors; calls by dose curve; tested in HEK293T cells; further: read-out not given here; potency means the concentration at half of the fitted maximal effect; on the % scale 0 is the no-effect control and ±100 the full control effect; nearly all actives have a fitted effect of over 45% in size
An asterisk follows results filed as active; ? = inconclusive; · = no result given; [ ] = dose if it differs, or a comment.

SMILES	CHX counter	Shiga toxin inh	Sm TGR inh	FMDV inh
CCOC(=O)c1ccc(NC(=O)C2CCCN(S(=O)(=O)c3ccc(F)cc3)C2)cc1 (centres undefined)	-2.9	-15.7	-15.1%	22.4µM*
COCC1CCN(Cc2nc(Cc3ccccc3Cl)no2)CC1	1.4	4.2	4.6%	16.5%
CS(=O)(=O)c1ccc2nc(NC(=O)Cc3ccccc3)sc2c1	9.3	18.3	31.7%	6.6%
Cc1cc(/C=C2\NC(=S)N(C)C2=O)ccc1N1CCCC1	32.8*	94.6*	8.3%	7.4%
O=C(/C(=C\c1ccccc1)c1nc2ccccc2[nH]1)c1ccc(Cl)cc1	18.9*	21.0*	-8.9%	?
Cc1c(C(=O)N/N=C/c2cccnc2)sc(=S)n1C	-3.6	-2.2	-7.9%	-1.8%
COc1cccc(CN2CCN(Cc3[nH]c4ccccc4c3C)CC2CCO)c1 (centres undefined)	-4.3	-18.0	-4.9%[57.1 µM]	14.9%
CCC(=O)NC(c1ccco1)c1cc(Br)c2cccnc2c1O (centres undefined)	·	·	35.5µM*	-25.0%
CN(C)/C=N/c1sc2c(c1C(N)=O)CCCC2	17.1	4.0	-2.1%	29.7%
CCOC(=O)/C(=C\c1ccc(OC)c(OC)c1)C(=O)c1cccnc1	0.3	1.1	-17.2%	?
O=C(NC1CCSC1=O)c1ccc(Cl)cc1 (centres undefined)	-2.5	-8.2	0.0%	-9.0%
Cc1ccc(NC(=O)CSc2nc3c(c(=O)[nH]2)CCC3)cc1Cl	·	·	11.0%	-14.1%
COc1ccc(CCn2c3c(c(=O)[nH]c2=O)C(NC(=O)c2ccccc2)(C(F)(F)F)C(=O)N3)cc1OC (centres undefined)	·	·	9.4%	-8.3%
CCc1c(C)nc2ncnn2c1N1CCCC(C(=O)Nc2cc(F)ccc2C)C1 (centres undefined)	-3.2	-22.4	-9.6%	35.5µM*
Cc1ccc(C(=O)Nc2ccc3oc(-c4ccncc4)nc3c2)c(Cl)c1	·	·	5.5%	-22.2%
Cc1ccc2ncc(C(=O)Nc3ccc(F)cc3F)c(=O)n2c1	·	·	10.5%	20.9%
CCN(CC)c1cc(C)c2cc(NC(=O)c3ccccc3Cl)ccc2n1	·	·	-7.5%	0.6%
CCCCOc1ccc(CNC(=O)CCCN2C(=O)CSc3c2c(C)nn3-c2ccccc2)cc1	·	·	2.5%	-16.1%
CCn1c(C(=O)NCc2ccccc2)cc2sc(Cl)cc21	·	·	2.7%	-3.4%
c1ccc2c(c1)OCCOCCOCCOCCO2	-6.1	-1.6	·	·
COc1cc(-c2cc(C(=O)N3CCN(c4ccccn4)CC3)c3ccccc3n2)cc(OC)c1OC	1.0	-10.3	1.0%	?
O=C(CSc1nc2c(c(=O)[nH]1)CCC2)Nc1ccccc1F	·	·	-4.0%	-17.0%
O=C(CSc1ccc(F)cc1)NC12CC3CC(CC(C3)C1)C2	37.4*	39.2	·	4.6%
COc1ccc(-c2ccc(SCc3ccccn3)nn2)cc1OC	28.8*	35.1	-0.6%	4.7%
O=C(CCl)c1cc2c3c(c1)CC(=O)N3CCC2	-2.0	-8.1	1.58µM*	22.4µM*
SMILES	CHX counter	Shiga toxin inh	Sm TGR inh	FMDV inh
Cc1ccc(CCNC(=O)C2CC(c3ccccc3[N+](=O)[O-])=NO2)cc1 (centres undefined)	9.2	14.2	0.5%	0.8%
COC(C(=O)Nc1ccc(Br)cc1F)c1ccccc1 (centres undefined)	9.7	9.7	0.2%	-5.9%
c1ccc(C2=NNC(=NC3CC3)SC2)cc1	15.5*	31.9	-5.2%	·
CCCCOC(=O)c1ccc(NC(=O)/C=C/c2cccs2)cc1	40.7*	52.7*	0.8%	7.4%
CC(NS(=O)(=O)c1ccc(F)cc1)C(=O)Nc1ccc2c(c1)OCCO2 (centres undefined)	11.2*	20.5	-7.9%	2.6%
Cc1ccc(-n2nc3c(N4CCC(C(=O)NC5CCC(C)CC5)CC4)nnc(C)c3c2C)cc1 (centres undefined)	·	·	0.5%	-9.4%
COc1cccc(CNc2ccc3c(c2)nc(C)n3C)c1OC	33.4*	61.0*	5.0%	1.5%
O=C(N/N=C/c1cccs1)c1cc(-c2cccc3ccccc23)n[nH]1	46.5*	-25.7	-1.9%	0.0%
CCCCc1c(C)c2ccc(OC)c(/C(C)=N\O)c2oc1=O	18.8*	35.0	-28.5%	-11.5%
Cc1ccc2cc(C#N)c(N3CCN(C(=O)c4cccs4)CC3)nc2c1	-1.8	·	-19.3%	31.6µM*
COc1cc(C=O)ccc1OCCCCOc1ccccc1[N+](=O)[O-]	14.8*	34.9*	-11.5%	8.6%
Cc1ccc(NC(=O)CCSc2nnc(-c3ccco3)o2)cc1	0.8	4.2	-14.6%	-11.1%
COc1ccccc1CN1CCNC(=O)C1CC(=O)O (centres undefined)	0.5	1.9	79.4µM*	27.2%
O=C1C2C3C=CC(C2C(=O)N1c1ccccc1O)C1C2C(=O)N(c4ccccc4O)C(=O)C2C31 (centres undefined)	5.3	-4.0	-25.4%	6.9%
CCN(CC)CCCNc1oc(/C=C/c2ccccc2)nc1C#N	22.4*	23.6	2.9%	17.9%

Screening data as filed in PubChem BioAssay.
